# The campaign covered roughly 310,000 compounds. About 2,200 (0.71%) showed an effect of 50% or more. The effect is printed as a negative number. For the sample, strong results were picked, then their nearest neighbours and some compounds at random.
# Target: human ether-à-go-go-related gene (hERG) potassium channel (human, UniProt Q12809)
# Assay: primary screen, population patch clamp on CHO cells stably expressing hERG; higher = less effect of the substance
# Chain of human ether-à-go-go-related gene (hERG) potassium channel (Q12809 whole entry, looked up): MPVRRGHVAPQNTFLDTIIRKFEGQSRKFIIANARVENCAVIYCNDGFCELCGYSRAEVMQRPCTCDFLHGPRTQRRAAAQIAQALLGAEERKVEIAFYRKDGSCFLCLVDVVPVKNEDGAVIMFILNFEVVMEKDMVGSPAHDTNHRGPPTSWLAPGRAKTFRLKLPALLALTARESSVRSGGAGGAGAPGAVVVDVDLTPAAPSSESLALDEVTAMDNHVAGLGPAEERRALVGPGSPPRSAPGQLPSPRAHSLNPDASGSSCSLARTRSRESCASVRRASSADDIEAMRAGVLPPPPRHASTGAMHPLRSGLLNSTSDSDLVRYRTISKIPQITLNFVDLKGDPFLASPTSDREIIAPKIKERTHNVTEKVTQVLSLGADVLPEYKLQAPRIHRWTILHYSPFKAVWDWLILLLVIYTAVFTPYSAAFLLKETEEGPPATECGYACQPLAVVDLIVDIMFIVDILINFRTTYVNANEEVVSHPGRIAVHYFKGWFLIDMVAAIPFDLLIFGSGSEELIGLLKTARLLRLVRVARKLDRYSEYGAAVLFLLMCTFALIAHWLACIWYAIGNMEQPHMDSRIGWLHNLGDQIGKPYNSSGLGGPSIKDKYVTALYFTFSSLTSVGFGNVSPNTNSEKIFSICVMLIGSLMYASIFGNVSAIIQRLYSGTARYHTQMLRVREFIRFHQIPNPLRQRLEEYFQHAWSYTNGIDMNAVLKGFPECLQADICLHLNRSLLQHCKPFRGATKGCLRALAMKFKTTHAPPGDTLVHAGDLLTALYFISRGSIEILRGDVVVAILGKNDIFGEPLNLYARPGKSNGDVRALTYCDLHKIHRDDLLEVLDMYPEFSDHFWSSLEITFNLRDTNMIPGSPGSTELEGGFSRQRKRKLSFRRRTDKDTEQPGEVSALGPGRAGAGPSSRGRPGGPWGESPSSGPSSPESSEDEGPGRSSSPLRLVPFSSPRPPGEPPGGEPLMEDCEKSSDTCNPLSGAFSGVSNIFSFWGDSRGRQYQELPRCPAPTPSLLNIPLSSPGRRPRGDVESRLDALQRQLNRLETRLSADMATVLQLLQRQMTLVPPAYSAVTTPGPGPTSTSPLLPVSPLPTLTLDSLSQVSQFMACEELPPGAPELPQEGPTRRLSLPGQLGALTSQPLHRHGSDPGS
row,Compound,"hERG current change (%, negative = inhibition) at 1uM [%]"
1,CC1=C(C(=O)NC2CC(C)(C)Cc3c2cnn3-c2cccc(F)c2)OCCO1 (stereo not shown),-3.59
2,Cc1cccc(NCc2nc3ccccc3n2Cc2ccccc2)c1,12
3,Cc1cc(C(=O)N2CCCC(N3CCN(c4ccccc4C)CC3)C2)n(C)n1 (stereo not shown),-87.7
4,N#Cc1ccc(-c2ccc(OCC3CNC(=O)O3)cc2)cc1 (stereo not shown),8.74
5,CC1=[N+]([O-])C2(N)CCc3nonc3C2(O)C1 (stereo not shown),6.29
6,COc1ccccc1C(=O)Nc1ccnn1C1CCN(Cc2cnn(C)c2)CC1,-27
7,CN(C(=O)c1ccncc1)c1nnc(-c2cccnc2)s1,12.8
8,CC1=C(C)C(=O)N(c2ccccn2)C1=O,11.4
9,CN1CCN(C(=O)/C(=C/c2ccco2)NC(=O)c2ccccc2)CC1,-37.1
10,Clc1cccc(OCCN2CCOCC2)c1.O=C(O)C(=O)O,5.84
11,CCOC(=O)c1cnc2ccccc2c1NCCc1ccc(OC)c(OC)c1,-72
12,CCOC(=O)N1CCN(CC(=O)Nc2ccc(OC)cc2)CC1,9.1
13,COc1ccc(N2CCN(C(=O)Cn3cnc4c(cnn4-c4ccccc4)c3=O)CC2)cc1,5.22
14,CCNC(=S)NC1CC2CCCC(C1)N2Cc1ccc(C)cc1 (stereo not shown),-12.3
15,CC(C)c1cc(NCCCN2CCOCC2)n2c(nc3ccccc32)c1C#N,-55.7
16,O=c1nc2ccccc2c2n1CC(CN1CCN(c3cccc(Cl)c3)CC1)N2 (stereo not shown),-38.9
17,C=CCOn1c(C)c(C(C)=O)c2c3nonc3ccc21,13.1
18,COc1ccc(N2C(=O)CC(NCCNc3ccc([N+](=O)[O-])cn3)C2=O)cc1 (stereo not shown),-13.7
19,COc1ccc(-c2[nH]c(-c3ccc(C)cc3)nc2SCC(=O)Nc2nccs2)cc1,21.6
20,CC1=C(C(=O)Nc2ccccc2)C(c2coc3ccccc3c2=O)C2=C(CCCC2=O)N1 (stereo not shown),10.3
21,O=C(NCCCn1ccnc1)/C(=C/c1ccc(Cl)cc1)NC(=O)c1ccccc1,-82.5
22,Cn1nc(C(F)(F)F)cc1C(=O)O,17.3
23,CCn1cc(C(=O)NCC2CCCO2)c2cc(OC)c(OC)cc2c1=O (stereo not shown),14.8

row,Compound,"hERG current change (%, negative = inhibition) at 1uM [%]"
1,O=C(/C=C/c1ccc(F)cc1)NCCCN1CCN(CCCNC(=O)/C=C/c2ccc(F)cc2)CC1,-72.5
2,C=CCc1ccc(OCC(O)CN2CCCCC2)c(OC)c1 (stereo not shown),-16.5
3,COc1ccc(CN2CCNC(=O)C2CC(=O)N(C)Cc2nccs2)c(OC)c1 (stereo not shown),13.1
4,CCCCCNC(=O)[C@@H]1CSC2c3ccccc3C(=O)N21 (stereo partly shown),14
5,CCC(C)(C)n1nnnc1C(c1ccncc1)N1CCC(C)CC1 (stereo not shown),-0.168
6,COc1cc(C(=O)O)ccc1OCc1ccncc1,14.1
7,COc1ccc([C@@H]2[C@@H](C(=O)C(C)(C)C)N3N=Cc4ccccc4[C@@H]3C23C(=O)OC(C)(C)OC3=O)cc1OC,-5.04
8,CCOC(=O)CNC(=O)CSc1nnnn1-c1ccc(C)c(C)c1,0.993
9,Cc1ccc(C(=O)Nc2cnc3ccccc3c2)cc1,6.66
10,Cc1ccc(Nc2nc(N)nc(CN3CCN(Cc4ccc5c(c4)OCO5)CC3)n2)cc1,-53.4
11,CCOCCCNS(=O)(=O)c1ccc(NC(=O)C2CC(=O)N(c3ccc(C)cc3)C2)cc1 (stereo not shown),11.4
12,Brc1ccc2c(c1)OCCOCCOCCOCCOCCO2,-78.6
13,Cc1ccc(S(=O)(=O)N(C)N=O)cc1,19.1
14,O=C(O)c1cccc(N2C(=O)CSC2=S)c1,11.7
15,COc1nnc(-c2ccc(C)c(S(N)(=O)=O)c2)c2ccccc12,3.63
16,CCCOC(=O)C[N+](C)(C)CCOC1CC2CCC1(C)C2(C)C.[Br-] (stereo not shown),11.2
17,CCOc1ccc(CN2CCN(C(=O)c3ccccc3)CC2)cc1,-1.03
18,CCN1/C(=C2\C(=O)N(c3ccccc3)N=C2C)C=Cc2cc(C)ccc21,-1.41
19,O=C(c1ccco1)N1CCN(Cc2nnc(-c3cccc(Br)c3)o2)CC1,-51.6
20,CCCCn1c(CCCNC(=O)CC)nc2ccccc21,-3.85
21,CCCCN(C(=O)COC(=O)c1ccc(C=O)cc1)c1c(N)n(CCC)c(=O)[nH]c1=O,11
22,CCC(CC)c1nnc(NC(=O)c2cccc(S(=O)(=O)N3CCc4ccccc43)c2)s1,13.3
23,CC[n+]1ccc(C(=O)NCc2ccccc2)cc1.[Cl-],12.3

row,Compound,"hERG current change (%, negative = inhibition) at 1uM [%]"
1,CC(=O)Nc1cccc(C(=O)OCC(=O)NC(C)c2ccc(F)cc2)c1 (stereo not shown),16.1
2,COc1ccc(C(=O)NC2CC2)cc1OC1CCN(C/C=C/c2ccccc2)CC1,-84.3
3,CCOC(=O)c1c(NC(=S)Nc2ccc(F)cc2)sc2c1CCC2,-21.8
4,CCCCCn1c(NC(=O)c2ccco2)c(C(=O)OCC)c2nc3ccccc3nc21,-73.9
5,Cl.OC(COc1ccccc1)CN1CCN(CC(O)COc2ccccc2)CC1 (stereo not shown),-19.5
6,C/C(=N/N1CCN(c2ccccc2)CC1)c1cccc([N+](=O)[O-])c1,8.81
7,CCC(=O)c1ccc(N2CCN(C(=O)COc3ccc(F)cc3)CC2)c(F)c1,-71.3
8,O=C1CC2(CCN(C(=O)c3cccc(Cl)c3)CC2)Oc2ccccc21,-46.6
9,O=C(CNc1ccc(F)cc1)N/N=C/c1c(O)ccc2ccccc12,6.94
10,O=C(NN1C(=O)c2ccccc2NC1c1ccco1)c1ccc(Br)cc1 (stereo not shown),-50.4
11,CCOC(=O)CC1C(=O)NCCN1c1nc2c(C)cccn2c(=O)c1/C=C1\SC(=S)N(C(C)CC)C1=O (stereo not shown),9.18
12,CC(Oc1ccc2ccc(=O)oc2c1)C(=O)NC1CCN(Cc2ccccc2)CC1 (stereo not shown),-38.3
13,CN(C/C=C/c1ccccc1)Cc1cccc2ccccc12.Cl,5.76
14,COc1ccccc1N1CCN(Cc2nc(N)nc(Nc3ccccc3)n2)CC1,-33.8
15,O=C(O)CC1SC(=O)N(CC(=O)c2ccccc2)C1=O (stereo not shown),8.06
16,NC(=O)c1cc(S(=O)(=O)N2CCN(c3cccc(Cl)c3)CC2)cs1,18.9
17,CCOc1ccc(NC(=O)CN2CCC(n3cnc4cc(F)ccc43)CC2)cc1,-71.7
18,COc1ccc(CN2CCN(CCCc3ccccc3)C(CCO)C2)c(OC)c1 (stereo not shown),-39.7
19,COc1ccc2c(c1)c(=O)c(C(=O)c1ccccc1)cn2Cc1ccccc1,-21.1
20,COc1ccc(C[C@H]2CN3C(=NC[C@@H]3Cc3ccc(O)cc3)N2C[C@H](C)NC(=O)c2ccc(C)c(Br)c2)cc1,-60.1
21,Cc1ccc(Oc2cc(C#N)c(C#N)cc2-n2nnc3ccccc32)cc1C,7.63
22,Fc1ccccc1CNc1ccc(Cl)c(Cl)c1,11.7
23,CCOC(=O)CNc1c(-c2ccc(O)cc2)nc2ccc(Cl)cn12.Cl,-13.3

row,Compound,"hERG current change (%, negative = inhibition) at 1uM [%]"
1,CSc1ccccc1C(=O)N1CCN(S(=O)(=O)c2sc(C(=O)O)c(C)c2C(=O)O)CC1,0.019
2,O=C(C[n+]1ccc(C(=O)N/N=C/c2ccc(O)cc2)cc1)c1ccccc1.[Br-],4.63
3,COc1ccc(CN2CCN(Cc3cccc4nonc34)CC2CCO)c(C)c1C (stereo not shown),-7.13
4,CCn1c(SCC(=O)c2ccc3c(c2)OCCO3)nnc1C(C)C,7.74
5,O=C(COc1ccc(F)cc1)Nc1ccc(-n2cnnn2)cc1,-27.2
6,COCCN(CCOC)S(=O)(=O)c1ccc(C(=O)NC2CCN(Cc3ccccc3)CC2)cc1.Cl,-1.24
7,Clc1ccc(SCCCN2CCCCC2)cc1.O=C(O)C(=O)O,-24.5
8,O=c1c(Cl)c(NCc2ccco2)cnn1C12CC3CC(CC(C3)C1)C2,4.54
9,CCCCOc1ccc(C(O)(CCC)CCN2CCOCC2)cc1 (stereo not shown),-11
10,COc1ccc(C2CC(c3cccc(OC)c3OC)n3nnnc3N2)cc1 (stereo not shown),-4.26
11,Cc1ccc(CN2C(=O)C3CCCN3c3ncccc32)cc1 (stereo not shown),12.7
12,O=C(O)C(=O)O.O=[N+]([O-])c1ccc(S(=O)(=O)N2CCN(C3CCN(Cc4ccccc4)CC3)CC2)cc1,-78.1
13,COc1ccc(N2CCN(CC(O)COC(C)(C)C)CC2)cc1.O=C(O)C(=O)O (stereo not shown),12.5
14,CCC(CCC(=O)Nc1ccn(-c2ccccc2)n1)C(=O)O (stereo not shown),7.09
15,Cc1cccn2c(=O)c3cc(C(=O)NCC4CCCO4)c(=N)n(Cc4ccc(F)cc4)c3nc12 (stereo not shown),-80.4
16,CC(C)[C@H]1CN=C2N(CCNC(=O)CCC3CCCCC3)[C@H](Cc3ccc(O)cc3)CN21,-2.53
17,Cc1cccc2cc(C#N)c(NCCCn3ccnc3)nc12,-11.1
18,O=C(NCc1ccco1)/C(=C/c1ccc([N+](=O)[O-])cc1)NC(=O)c1ccco1,-50.4
19,CCOCCn1c(=O)c2c(nc3n2CC(C)CN3Cc2ccccc2)n(C)c1=O (stereo not shown),-14.4
20,N#Cc1ccc(-c2ccc(OCC(O)CN3CCOCC3)cc2)cc1 (stereo not shown),7.69
21,CCN(c1ccccc1)S(=O)(=O)c1ccc2ccccc2c1,14.6
22,c1ccc2c(NC3CCCC3)nnc(NC3CCCC3)c2c1,-70.4

# — PMC4336329 (PLoS ONE, 2015)
